Screening data (PubChem BioAssay)
An excerpt weighted towards active compounds, which were near 19% of everything screened.
HT1080 IDH1KD tx = HT-1080 IDH1 knockdown cell toxicity (counter line). HT-1080 IDH1 knockdown viability, ATP luminescence, 48 h. Potency, µM (doses to about 46.1 µM), for the others: top-dose activity, negative = toxicity, usual class: cytotoxic. 2% of 360,000 active. AID 686971;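 note: potency is the fitted concentration of half-maximal effect; 0% = DMSO wells and -100% = cell-free medium wells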
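Luminescent ATP read-out (CellTiter-Glo, 10 min at room temperature) after 48 h compound exposure at 37 °C gave viability of IDH1-knockdown HT-1080 cells. Activity was normalised to DMSO and cell-free wells, then fitted as concentration-response curves.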
TDP1 cell noCPT = qHTS for Inhibitors of human tyrosyl-DNA phosphodiesterase 1 (TDP1): qHTS in cells in absence of CPT | DT40 Tdp1-/- hTDP1 cells, no CPT, ATP luminescence, 48 h | Potency, µM (highest dose often 46.2 µM), for inactives: top-dose activity change, negative = growth inhibition, usual class: inhibitors | 15% of 420,000 active | AID 686978, 2013; note: potency is the fitted concentration of half-maximal effect; nearly all actives have a fitted effect of over 55% in size
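Chicken DT40 Tdp1-/- cells complemented with human TDP1, screened without camptothecin (DMSO vehicle only), 400 cells/well. Compounds pin-transferred, cells incubated at 37 °C for at least 48 hr. Growth read as ATP-dependent luminescence (CellTiter-Glo, 30 min at RT).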
HT1080-NT tox = kills 2HG-producing HT-1080-NT fibrosarcoma cells. HT-1080-NT fibrosarcoma viability, CellTiter-Glo ATP luminescence, 48 h. AID 686970. Potency, µM (doses to about 46.1 µM), for inactives: at the highest dose activity, negative = less viability, most hits filed as cytotoxic. 1.6% of 360,000 active;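 note: NT is the 2HG producing partner of a matched IDH1 knockdown line; potency is the fitted concentration of half-maximal effect; 0% = DMSO-treated cells and -100% = media-only wells without cells; nearly all actives have a fitted effect of over 55% in size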
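Read-out is CellTiter-Glo luminescence after 10 minutes at room temperature, following 48 hours' compound treatment of HT-1080-NT cells (750 cells/well, RPMI, 5% FBS, 37 degrees C).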
IL1B secr inh = inhibitors of inflammasome signaling (IL-1 beta secretion). THP-1 LPS/ATP IL-1B secretion, AlphaLISA, 16 h; hits give low values. 4.7% of 360,000 active. AID 743279. activity change, % at 57.5 µM; in the data active = activity change below about -50%; inconclusive = mostly about -30% to -49%
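THP-1 cells pretreated 1 hr with compounds (up to 57.5 uM final), then stimulated with LPS (250 ng/mL final) plus ATP (1.25 mM final); secreted IL-1B measured by AlphaLISA after 16 hr, decreased signal indicating inhibition.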
TDP1 cell CPT = growth inhibition of DT40 Tdp1-/-;hTDP1 cells with camptothecin (screen for TDP1 inhibitors); chicken DT40 Tdp1-/-;hTDP1 cells + 20 nM CPT, ATP luminescence, 48 h; Potency, µM (top dose mostly 46.2 µM), for inactives: at the highest dose activity change, negative = growth inhibition, most hits filed as inhibitors; 12% of 420,000 active; note: potency is the fitted concentration of half-maximal effect; nearly all actives have a fitted effect of over 55% in size
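Chicken DT40 Tdp1-/- cells stably complemented with human TDP1 were seeded at 400 cells/well in medium containing 20 nM camptothecin, exposed to pin-transferred compounds, and grown at 37 °C for at least 48 hr. Viability was read as ATP luminescence.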
* hit, by the source's call; i = inactive; ? = inconclusive; . = no result shown; [ ] = remark or other dose. Unless noted, calls come from the whole dose curve; as a rule, active = well fitted curve in the direction sought with a large enough effect; inconclusive = small, poorly fitted or top-dose-only effect, or another doubt; inactive = no such curve, though single readings can be large; an effect the other way counts as inactive or inconclusive. Unless noted, % is set by controls: 0 for no effect and ±100 for the full control effect.

SMILES | HT1080 IDH1KD tx | TDP1 cell noCPT | HT1080-NT tox | IL1B secr inh | TDP1 cell CPT
Cc1ccc(S(=O)(=O)N2CCCCC2CCNC(=O)C(=O)NCc2ccncc2)cc1 (stereo unspecified) | -11.1% | ? | 2.0% | 1.4 | ?
Cc1ccc(NC(=O)CSc2nc(-c3ccco3)cc(C(F)(F)F)n2)cc1 | . | 3.26µM* | . | . | 2.06µM*
Cc1nnc(SCc2nc3ccccc3[nH]2)s1 | 9.8% | -12.9% | 5.7% | -3.8 | 2.5%
CC(=O)Nc1ccc(NC(=O)c2c(C)nn(Cc3ccccc3Cl)c2C)cc1 | 11.1% | -2.0% | 18.0% | -4.9 | 5.5%
CCOC(=O)Cc1ccc(NC(=O)n2ncc3cc(Cl)ccc32)cc1 | . | 6.3% | . | . | -0.8%
Cc1nc2cc(NS(=O)(=O)c3c(C)c(C)cc(C)c3C)ccc2s1 | 12.6µM* | 11.2µM* | 12.6µM* | -2.9 | 20µM*
CC(C)(C)n1nnnc1C(c1cccs1)N(Cc1cccnc1)Cc1ccco1 (stereo unspecified) | -20.6% | ? | -0.3% | -2.8 | ?
Cn1cnc([N+](=O)[O-])c1S(=O)(=O)Nc1ccccc1 | ? | 14.6µM* | 10.3µM* | -97.5* | 16.4µM*
Cn1cnc([N+](=O)[O-])c1S(=O)(=O)c1cccc(Cl)c1 | ? | 2.31µM* | ? | ? | 1.84µM*
C=CCN1C(=O)/C(=C\c2ccc(Cl)cc2)N=C1SCC(=O)NC1CCCCC1 | 12.6% | -16.2% | 9.1% | 7.2 | -4.7%
CN1CCN(c2ccc(CNS(=O)(=O)c3ccc(F)cc3Cl)cc2)CC1 | -2.8% | ? | 0.8% | -2.2 | 18.4µM*
COc1ccc(CCNC(=O)NC23CC4CC(CC(C4)C2)C3)cc1OC | -2.3% | -42.8% | -1.1% | -10.3 | ?
O=C(COC(=O)c1ccc(F)cc1F)Nc1ccc2c(c1)OCO2 | -0.8% | -22.8% | 1.4% | 1.4 | -20.8%
N/C(=N\c1nc2ccccc2o1)NC(=O)c1ccc(Cl)cc1 | 1.7% | -5.2% | 1.2% | 8.4 | ?
COC(=O)c1sc2nc3c(c(-c4cccs4)c2c1N)CCCC3 | -2.8% | ? | 23.4% | -1.1 | -14.1%
CCOC(=O)c1sc(NC(=O)c2c(C)nn(Cc3ccccc3)c2C)cc1C | ? | ? | ? | -20.2 | 16.4µM*
O=C(/C=C/c1ccco1)NC(=S)Nc1cccc(-c2nc3ccccc3o2)c1 | 5.8µM* | 3.26µM* | 5.17µM* | 37.5 | 4.61µM*
CCOc1cc2[nH]c(=S)n(Cc3ccc(C(=O)NCCN(CC)CC)cc3)c(=O)c2cc1OCC | ? | ? | ? | -98.5* | ?
COc1cc(-c2nnc(SCC(=O)N3CCOCC3)o2)cc(OC)c1OC | 10.9% | -11.2% | 6.4% | 6.0 | 5.1%
Cc1ccc(S(=O)(=O)c2nc(S(C)(=O)=O)sc2N2CCCCCC2)cc1 | -4.6% | -1.5% | 0.5% | -54.4* | -24.5%
O=C(CCNS(=O)(=O)c1ccc2ccccc2c1)NCCOc1ccccc1 | -8.5% | ? | 2.7% | -6.5 | ?
CC(=O)[C@]1(O)Cc2c(O)c3c(c(O)c2[C@@H](O[C@H]2C[C@H](N)[C@H](O)[C@H](C)O2)C1)C(=O)c1ccccc1C3=O | 0.326µM* | 0.0073µM* | 3.26µM* | -105.8* | 0.146µM*
CCc1ccc(Cn2ncc3c(C(=O)O)cc(C)nc32)cc1 | -10.7% | -4.2% | -7.8% | 15.1 | -13.4%
CCOC(=O)/C(=C/Nc1ccc(F)cc1)[N+](=O)[O-] | 1.2% | -7.4% | -11.7% | 0.0 | -2.6%
Cc1ccc(/C=N/NC(=O)c2cc(-c3cccnc3)nc3ccccc23)cc1 | 1.3µM* | 1.46µM* | 1.46µM* | 76.5 | 2.06µM*
SMILES | HT1080 IDH1KD tx | TDP1 cell noCPT | HT1080-NT tox | IL1B secr inh | TDP1 cell CPT
O=C(C[C@@H]1C/C=C/CCCC(=O)O[C@H](c2ccccc2)CNC1=O)N[C@H](CO)Cc1ccccc1 | 1.0% | ? | 2.0% | 4.8 | ?
COc1cccc(OCc2cc(C3Nc4ccccc4C(=O)N3c3ccccc3)ccc2OC)c1 (stereo unspecified) | . | 12.6µM* | . | . | 10µM*
CCCSCCCNC(=O)C1CCN(c2nc3ccccc3nc2C(F)(F)F)CC1 | . | 16.4µM* | . | . | 20.6µM*
CC1=C(C(=O)OCc2ccccc2)C(c2cccnc2)n2nnnc2N1 (stereo unspecified) | -12.4% | 16.4µM* | 1.6% | 34.0 | ?
O=c1[nH]c2ccccc2nc1/C=C/c1ccc(Cl)cc1 | 13.4% | 23.1µM* | 20.1% | 6.2 | 13µM*
CC1=C(C(=O)N2CCCCCC2)CC(CC(=O)NC2CCCC2)C(=O)N1Cc1ccccc1 (stereo unspecified) | 15.2% | -16.0% | 13.8% | -5.2 | -28.9%
Cc1c(Br)c([N+](=O)[O-])nn1CC(=O)N1CCN(C23CC4CC(CC(C4)C2)C3)CC1 | -3.3% | -23.5% | -6.3% | -0.6 | -18.7%
Cn1nc(C(C)(C)C)cc1C(=O)N1CCCC(C)(C(=O)NS(=O)(=O)C2CC2)C1 (stereo unspecified) | 6.7% | 6.51µM* | ? | 16.7 | 6.51µM*
O=C(OCC(=O)N1CCCCC1)c1c[nH]c2ccccc12 | -3.7% | -8.2% | -3.1% | 0.0 | -16.8%
O=C(/C=C/c1ccc2c(c1)OCO2)c1ccc(F)cc1 | 21.6% | ? | 4.7% | -73.8* | ?
CCC(C)Sc1ccc([C@@H]2[C@@H]3C(=O)N(CC)C(=O)[C@@H]3[C@]3(C(=O)OC)CCCCN23)cc1 (stereo partly specified) | 20.1% | 20.6µM* | 0.5% | 1.2 | ?
CCn1nc(C)c(NC(=O)CCCSc2nc(-c3ccco3)cc(C(F)(F)F)n2)c1C | -19.0% | 14.6µM* | -20.1% | -21.7 | 18.4µM*
O=C(Nc1nc2c(s1)CCCC2)c1ccc(N2C(=O)CCC2=O)cc1 | 1.1% | 0.9% | 9.7% | i | 1.1%
CCCc1c(-c2cccc(Cl)c2)ncn1CCc1ccccc1OC | ? | 16.4µM* | ? | -21.4 | ?
Cc1ccc2nc(N=C(N)N)nc(C)c2c1 | ? | 23.1µM* | ? | 0.0 | ?
Cc1ccc(C(=O)NCC(=O)OCC(=O)Nc2ccccc2[N+](=O)[O-])cc1 | 21.6% | 8.6% | 22.6% | 19.9 | -25.2%
